# High-throughput results deposited in PubChem by National Center for Advancing Translational Sciences (NCATS).
# Rows were chosen to be rich in hits. Some 4.2% of all compounds tested hit in one or more screens of this group.
# TCR activator = Activators of T cell receptors: qHTS campaign; Potency, µM (doses to about 9.22 µM), hits mostly activators; AID 504894, 2011; 330,000 tested, under 10 active; primary human leukocytes, anti-CD3, IL-2 HTRF, 48 h
#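 Using a-CD3 beads without co-stimulation, primary human leukocytes were exposed to compounds for 48 hr. An HTRF IL-2 kit measured the cytokine, with europium-to-d2 energy transfer producing emission at 665nm upon 320nm excitation.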
# uPA generation = qHTS for Inhibitors of Cell Surface uPA Generation; cell surface uPA generation assay, qHTS; Potency, µM (top dose mostly 38.3 µM), hits mostly inhibitors; hit rate 0.31% among 330,000; active means well fitted inhibition curve with a large enough effect; inconclusive means small, poorly fitted or top-dose-only effect; inactive means no such curve, though single readings can be large or run the other way; tested in mouse RAW 264.7 cells; further: nearly all actives have a fitted effect of over 55% in size
# Sfp PPTase inh = qHTS Assay for Inhibitors of Bacillus subtilis Sfp phosphopantetheinyl transferase (PPTase) | 4'-phosphopantetheinyl transferase ffp (Bacillus subtilis), Q9F4F7 | Biochemical Sfp PPTase activity, qHTS | Potency, µM, hits mostly inhibitors | hit rate 3.5% among 310,000 | AID 1490, 2009;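 further: the enzyme is Sfp with the accession as filed and its product quenches rhodamine fluorescence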
#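 Buffer: 50 mM Hepes-Na pH 7.6, 10 mM MgCl2, 0.01% Nonidet P-40, 0.01% BSA. Enzyme 15 nM, pre-exposed to compound 15 min; substrates then added and fluorescence change tracked over 30 min.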
# ClpP mod = qHTS Assay for Activators of ClpP; ATP-dependent Clp protease proteolytic subunit (Bacillus subtilis (strain 168)), P80244; purified B. subtilis ClpP, FRET peptide cleavage, 20 min; Potency, µM (series often up to 57.5 µM); hit rate 1.9% among 340,000; active means well fitted falling curve with a large enough effect; inconclusive means small, poorly fitted or top-dose-only effect; inactive means no such curve, though single readings can be large or run the other way; further: the source files actives as falling curves though it sought activators and does not explain the sign; nearly all actives have a fitted effect of over 65% in size
#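 Purified B. subtilis ClpP, 10 microg/mL final in Tris/HCl pH8 with KCl, BSA, glycerol and Tween-20, cleaved an Abz/nitrotyrosine-quenched decapeptide. Fluorescence (ex 320, em 430) was read at 0 and 20 min at room temperature. Delta was normalized to 5.8 microM ADEP and DMSO/no-enzyme controls.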
# Hits are given with their value; i = inactive; ? = inconclusive; nt = no result shown. Unless noted, the call rests on the fitted dose curve; in most records, active means well fitted curve in the direction sought with a large enough effect; inconclusive means small, poorly fitted or top-dose-only effect, or another doubt; inactive means no such curve, though single readings can be large; an effect the other way counts as inactive or inconclusive.
SMILES,TCR activator,uPA generation,Sfp PPTase inh,ClpP mod
O=C(Nc1cc(S(=O)(=O)Nc2ccccc2Cl)ccc1O)c1sc2cc(Cl)ccc2c1Cl,i,i,i,nt
O=C(c1cccnc1)N1CCN(Cc2ccc3ccccc3c2)CC1,i,i,i,i
N#Cc1c(N)c(C#N)c(-c2ccc(O)cc2)c2c1CCCC2,i,i,i,22.4µM
COc1cccc(CN(C)Cc2cc(=O)oc3c(C)c(C)ccc23)c1,i,i,i,i
COc1cccc(CN2CCN(CC(=O)Nc3ccccc3Cl)CC2)c1,i,i,i,14µM
Cn1c(=O)cc(SCC(=O)N2CCCC2)c2ccccc21,i,i,i,28µM
CN(C)c1ccc(/C=C/c2ccnc3c(N)cccc23)cc1,nt,nt,nt,i
CSc1cccc(NC(=O)/C=C/c2ccco2)c1,i,i,56µM,nt
Fc1cccc(CN2CCN(c3ncccn3)CC2)c1,i,nt,45µM,i
COc1ccccc1CNc1cncnc1,i,i,i,i
CC(C)Sc1nc2c(c(=O)[nH]c(=O)n2C)n1CCc1ccccc1,i,i,i,17.8µM
S=C(Nc1ccc2nccnc2c1)N1CCOCC1,i,i,35µM,nt
O=C(CN1CCOCC1)NNc1c2ccccc2nc2ccccc12,i,i,i,nt
CN1CCCCCC1=Nc1ccc([N+](=O)[O-])cc1,i,i,nt,11µM
CN(C)c1ccc(N=Nc2cccc(F)c2)cc1,i,i,i,nt
N#C/C(=C(/O)CN1CCCC1)c1nc(-c2ccccc2)cs1,i,i,32µM,nt
COc1cc2[nH]c3c(N4CCN(c5ccc(Cl)cc5)CC4)ncnc3c2cc1OC,nt,i,?,25.1µM
Cc1ccc(C)c(SCC(=O)OCC(=O)NCCNC(=O)COC(=O)CSc2cc(C)ccc2C)c1,i,i,nt,nt
O=C(NNC(=O)c1cc2ccccc2cc1O)Nc1ccc(Br)cc1,i,i,i,28µM
Cc1ccc2nc(-c3ccc(NC(=O)CCN4C(=O)c5ccccc5C4=O)cc3)sc2c1,i,i,79µM,i
CCOC(OCC)c1cc2ccccc2cn1,i,i,nt,i
Cc1cc(Sc2nnc(N)s2)c2ccccc2n1,i,3.2µM,i,i
c1ccc(Nc2ncnc3c2oc2ccccc23)cc1,i,i,79.4µM,i
O=S1(=O)C[C@@H](N2CCOCC2)[C@H](N2CCOCC2)C1,i,i,71µM,i
N#Cc1c(N)nc(SCC(=O)NC2CCCCC2)c(C#N)c1-c1ccc(Cl)cc1,i,nt,i,28µM
SMILES,TCR activator,uPA generation,Sfp PPTase inh,ClpP mod
CCC(=O)Nc1cccc(-c2ccc(N3CCCCC3)nn2)c1,i,0.891µM,i,i
CCn1c(SCC(=O)N/N=C/C=C/c2ccco2)nnc1-c1ccc(OC)cc1,i,i,?,i
CCCCNC(=O)CC1N=C2c3ccccc3N=C(SCC(=O)NCc3ccccc3Cl)N2C1=O (configuration not stated),nt,nt,nt,18µM
O=S(=O)(c1ccccc1C(F)(F)F)N1CCN(CC(O)COc2ccccc2F)CC1 (configuration not stated),i,i,?,i
S=c1nc(-c2cc(Cl)cc(Cl)c2)[nH][nH]1,i,i,40µM,i
CCS(=O)(=O)N1CCC(C(=O)NCc2cccnc2)CC1,i,i,i,i
COc1ccc(-c2cc(C(=O)O)[nH]n2)cc1OC,i,i,i,i
S=C1NC2(CCCCC2)NN1c1ccccc1,i,i,i,nt
CCN(C(=O)c1cc2c(s1)-c1c(C)cccc1OC2)c1cc(C)ccc1C,nt,nt,nt,i
CCCCCCCCN1C(=O)[C@H](CC(=O)N2CCN(C(=O)C3CC3)CC2)C[C@@]2(C(=O)OC)CC(C)(C)CC=C12,nt,nt,nt,i
CCOC(=O)c1ccc(NC(=O)Cn2nc3c4ccccc4n(Cc4cccc(F)c4)cc-3c2=O)cc1,nt,nt,nt,i
COc1cccc(N2CCN(C(=O)/C=C/c3ccco3)CC2)c1,i,i,8.9µM,nt
Cn1c(-c2ccc(Br)o2)nc2cc(Br)ccc21,i,i,40µM,i
CCOc1ccc(-n2nc(CO)c(C(=O)NCc3ccc(Cl)cc3)n2)cc1,nt,nt,nt,7.08µM
CSc1cccc(NC(=O)/C=C/c2ccccc2)c1,i,nt,i,i
Cc1ccn2c(Nc3ccc4c(c3)OCCO4)c(-c3ccc(C)o3)nc2c1,nt,nt,nt,i
COC(=O)c1ccc(NC(=O)CSc2nc(C)cc(C)c2C(=O)Nc2ccccc2)cc1,nt,nt,nt,i
O=C(NCCc1ccccc1)c1cccc(NC(=O)C2CCCC2)c1,i,i,nt,i
O=C(CSc1ccc(-c2ccco2)nn1)N1CCCC1,i,i,50µM,nt
O=C(O)c1ccc(S(=O)(=O)c2ccc([N+](=O)[O-])cc2[N+](=O)[O-])cc1,i,?,79µM,i
CCCOc1ccc(-c2c(=O)n(OCc3ccc([N+](=O)[O-])cc3)c3ccccc3[n+]2[O-])cc1,i,i,i,28µM
O=C(N/N=C/C(Cl)=C/c1ccc([N+](=O)[O-])cc1)C(=O)Nc1ccc(C(=O)O)cc1,i,i,?,i
COc1cccc(NC(=O)/C=C\c2ccc(Cl)cc2)c1,nt,nt,i,nt
CCc1nn(CC(=O)N2CCCCC2)c(=O)c2cc3sccc3n12,nt,nt,nt,i
O=C1/C(=C/Nc2ccc3c(c2)OCO3)CCc2ccccc21,i,i,35µM,i
SMILES,TCR activator,uPA generation,Sfp PPTase inh,ClpP mod
CSc1ccc(CN2CCC(C(=O)NCc3ccc(C)cc3)CC2)cc1,i,i,56µM,i
COc1ccc(C(=O)/C(=C\c2ccco2)N2C=CC=CC2=C(C#N)C#N)cc1,i,i,18µM,i
COc1ccc(Cn2c(N)c(C#N)c3nc4ccccc4nc32)cc1,i,i,i,?
O=C(NCc1ccco1)c1ccc(COc2ccccc2Cl)cc1,i,i,i,i
CCCSCCCNC(=O)C1CCN(C(=O)c2cnn(-c3ccccc3)c2-n2cccc2)CC1,nt,nt,nt,i
COc1ccc(C2C(C#N)=C(C)NC3=C2C(=O)CC(C)(C)C3)cc1 (configuration not stated),i,i,i,28µM
CCC(C)NC(=O)CSc1nc2cc3c(cc2c(=O)n1CCCCCC(=O)NCc1ccc(OC)cc1)OCO3 (configuration not stated),nt,nt,nt,i
O=C(NCCC1=CCCCC1)c1[nH]c(C(F)(F)F)nc1-c1ccccc1,nt,nt,nt,i
